PubChem BioAssay (NCI)
About 83,000 compounds went through this panel and 20% of them were active in at least one assay; those are over-represented in the sample as a whole.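 Growth was measured after 48 h exposure to one concentration of compound in 96-well plates. Values under 10 count as active.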 A number with no mark means an inactive call. Active and inactive are the calls of the source.

Test system: HL-60(TB) leukemia
Assay: NCI-60 one-dose screen, 48 h (100 = growth as untreated, 0 = no growth, -100 = all killed)
Details: 10 µM unless noted

| Structure (SMILES) | growth |
| --- | --- |
| CCCCCC(=O)Oc1ccc(/C(=C(\C)c2ccccc2)c2ccc(OCCN(CC)CC)cc2)cc1 | 33.9% |
| COc1ccc(OC)c(/C=C/c2nnc(Nc3ccc(Cl)cc3)o2)c1 | 80.6% |
| CSc1nc2ncncc2[nH]1 | 91.2% |
| CCCCCCCCCCCCCCCC[N+]1(C)CCOCC1 | -59.5% (active) |
| Cc1cc(C)nc(SC2=C(Nc3cccc(Cl)c3C)C(=O)N(Cc3ccccc3)C2=O)n1 | 10.4% [30 µM] |
| O=C1C(=O)c2c(nc3ncccn23)-c2ccccc21 | -51% (active) |
| COc1cc2c(cc1OC)-c1c(oc3c4c(ccc3c1=O)OC(C)(C)C=C4)CO2 | 46.4% |
| O=C(N/N=C/c1ccc(Cl)cc1)c1ccc(NC(=O)c2ccccn2)cc1 | 103% |
| COc1ccc(C2=C/C(=C\c3ccc(Cl)cc3)C(=O)NN2C(=S)NN)cc1 | 93.3% |
| Cc1cc(N)cc(C)c1-c1c(Br)cc(N)cc1Br | 10.4% |
| O=C(c1ccc(Cl)cc1)C1C(c2ccccc2)C1[N+](=O)[O-] (centres undefined) | 99.3% |
| COc1cc(C2=NN(C=O)C(c3cccc(Nc4ccnc5cc(Cl)ccc45)c3)C2)cc(OC)c1OC (centres undefined) | 75.4% |
| O=C1/C(=C/c2ccccc2)Oc2ccc(O)c(I)c21 | 95.4% |
| Nc1nc(Cl)cc(NCc2ccc(CNc3cc(Cl)nc(N)n3)cc2)n1 | 78.7% |
| O=C1/C(=C/c2ccccc2[N+](=O)[O-])COc2ccc(O)c(O)c21 | -29.2% (active) |
| COc1cc(NS(=O)(=O)C(C)C)cc(-c2cc(-c3ccc(N4CCNCC4)cc3)cnc2N)c1 | 78.3% |
| Cc1ccc(-c2nc(C(Cl)Cl)n3nc(-c4ccccc4)cc3n2)cc1 | 61.3% |
| NCCOc1ncccc1/C=C1\c2ccccc2-c2ccc(C(F)F)cc21 | -3.26% (active) |
| S=C(Sc1ccc(Cl)cc1)Sc1ccc(Cl)cc1 | -63.7% (active) |
| COc1cccc(/C=N/NC(=O)c2ccccc2N2CCCC2)c1O | 4.58% (active) |

| Structure (SMILES) | growth |
| --- | --- |
| C=C1C(=O)O[C@H]2[C@H]1CC/C(COC(=O)NCCc1cccc(OC)c1)=C\CC[C@@]1(C)O[C@@H]21 | 6.53% (active) |
| CCOc1ccccc1C(=O)/C=C/c1cc2ccccc2[nH]c1=O | -7.94% (active) |
| COc1cc(C2CC(c3ccc(Nc4nc(NCCO)nc(NCCO)n4)cc3)=NN2c2cc(Cl)cc(Cl)c2)cc(OC)c1OC (centres undefined) | -5.04% (active) |
| CC1(C)CC(=O)C2=C(C1)Nc1cc3c(cc1C2c1ccc(F)cc1)OCO3 (centres undefined) | 90.2% |
| O=C(Nc1ncc(Cc2ccccc2)s1)c1ccc2c(c1)OCCO2 | -48.6% (active) |
| C=C1C(=O)O[C@H]2[C@H]1CC/C(COC(=O)NCc1nc3ccccc3[nH]1)=C\CC[C@@]1(C)O[C@@H]21 | 17% |
| Cc1[nH]n(C(N)=S)c(=O)c1N=Nc1ccc(S(=O)(=O)Nc2ccncn2)cc1 | 103% |
| C=C(C)[C@@H]1CC[C@]2(C(=O)O)CC[C@]3(C)[C@H](CC[C@@H]4[C@@]5(C)C[C@@H](CC#Cc6ccccc6C)C(=O)C(C)(C)[C@@H]5CC[C@]43C)[C@@H]12 | -14.7% (active) |
| CCCCCCNC(=O)c1cc(NCc2cc(O)ccc2O)ccc1O | -6.21% (active) |
| BrC1CC(Br)c2c1c1c(c3c2C(Br)CC3Br)C(Br)CC1Br (centres undefined) | 55.7% |
| COc1cc2cc(NCc3ccc(Cl)cc3)nc(C)c2cc1OC | 31.3% |
| CC(C)OC(=O)[C@H](C)N[P@@](=O)(OC[C@@]1(C)O[C@@H](n2cc(F)c(N)nc2=O)C[C@@H]1O[P@](=O)(N[C@@H](C)C(=O)OC(C)C)Oc1ccccc1)Oc1ccccc1 | 95.5% |
| CC1=CC(=O)OC1C/C=C(\C)CCC1[C@@]2(C)CCC[C@@](C)(C(=O)O)C2CC[C@@]1(C)O (some centres undefined) | 95.8% |
| c1ccc(CN=C(NCc2ccccc2)NCc2ccccc2)cc1 | 49.9% |
| COc1c(C)c2c(c(O)c1C/C=C(\C)CCC(=O)OCCN1CCOCC1)C(=O)OC2 | 36.7% |
| NC(=O)C(O)(c1ccccc1)c1ccccc1 | 99% |
| Oc1c(CN2CCCC2)cc(CSCc2ccccc2)c2cccnc12 | -23.7% (active) |
| N=C(N)c1ccc(-c2ccc(-c3cccs3)s2)cc1 | -46.6% (active) |
| O=S(=O)(Oc1ccc(-c2ccc3sccc3c2)cc1)c1ccccc1 | 99.6% |
